# Screening data deposited in PubChem BioAssay by several laboratories.
# Most compounds without a hit are left out; they make up all but 2.4% or so of the library.
# Hck-Nef inh – inhibitors of human Hck kinase activated by Nef; Recombinant Hck-YEEI plus Nef, Z-Lyte FRET kinase assay; inhibition, % at 20 µM; 0.68% of 220,000 active; AID 463187; P08631;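 active = Hck-Nef kinase inhibition above about 50%, limit read from the data; inactive = inhibition below that limit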;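 note: 0% = DMSO with Hck plus Nef and 100% = Hck alone without Nef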
# Target sequence (P08631 whole entry, looked up): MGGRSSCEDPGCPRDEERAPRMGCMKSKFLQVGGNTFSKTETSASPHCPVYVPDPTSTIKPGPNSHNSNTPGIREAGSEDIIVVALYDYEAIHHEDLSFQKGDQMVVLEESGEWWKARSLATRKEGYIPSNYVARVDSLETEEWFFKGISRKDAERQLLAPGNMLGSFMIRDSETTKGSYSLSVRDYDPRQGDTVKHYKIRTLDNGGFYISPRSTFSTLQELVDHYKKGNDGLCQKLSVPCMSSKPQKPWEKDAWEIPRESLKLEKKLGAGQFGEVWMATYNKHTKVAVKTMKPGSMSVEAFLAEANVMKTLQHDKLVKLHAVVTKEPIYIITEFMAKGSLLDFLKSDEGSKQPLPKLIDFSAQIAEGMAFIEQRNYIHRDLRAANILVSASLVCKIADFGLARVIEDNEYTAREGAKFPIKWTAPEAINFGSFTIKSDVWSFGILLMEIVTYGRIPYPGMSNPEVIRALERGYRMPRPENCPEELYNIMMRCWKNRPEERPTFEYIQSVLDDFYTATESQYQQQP
# Arbovirus inh – blocks arbovirus infection. arbovirus infection cell-based antiviral screen. inhibition, % at 10 µM. 0.37% of 200,000 active. AID 1251; in the data active = inhibition above about 30%
# EP2 antag – inhibitors of human EP2 prostaglandin E2 receptor; P43116; C6 glioma cells expressing human EP2, cAMP TR-FRET; cells stimulated with saturating PGE2; inhibition, % at 25 µM; 0.52% of 260,000 active; AID 1422;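 active = percent inhibition above 40 after rounding to a whole number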;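 note: rat C6 glioma host cells with rolipram phosphodiesterase inhibitor present; the protocol text gives 20 µM as final concentration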
# p97 inhibitor – inhibitors of human p97 ATPase | inhibition, % at 8 µM | 0.42% of 220,000 active | recombinant p97 ATPase, Kinase-Glo ATP luminescence, 3 h | AID 1481 | P55072; in the data active = inhibition above about 15%;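 note: 0% = DMSO vehicle and 100% = wells lacking enzyme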
# EP2 mod – modulators of human EP2 prostaglandin E2 receptor | EP2-expressing cells, cAMP HTRF FRET, PGE2 co-stimulation | induction, % at 25 µM | 0.83% of 260,000 active;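 active = compounds whose cAMP rise, as percent of the full-agonist control response, exceeds 60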;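 note: rat C6 glioma line stably carrying human EP2 under a CMV promoter; the protocol text gives 20 µM as final concentration; 100% = response of wells given 1 µM PGE2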
# The depositor's hits bear a star; / = no result given; ! = repeats disagree.
SMILES,Hck-Nef inh,Arbovirus inh,EP2 antag,p97 inhibitor,EP2 mod
CCOC(=O)CSc1ccc(-c2nc3ccccc3[nH]2)cn1,-21,-4,42*!,2,-49
COc1cc(/C=C2\SC(c3ccc(C)cc3)=NC2=O)cc(OC)c1OC,1,-13,10,-1,0
CC1(C)Cc2c(sc3c2c(=N)n(Cc2ccco2)c(=O)n3Cc2ccc(Cl)cc2)CO1,-8,9,13,-5,61*
COC(=O)c1cc([N+](=O)[O-])c(-n2cncn2)c([N+](=O)[O-])c1,26,9,77*,5,25
O=C1C(SCCO)=C(SCCO)C(=O)c2ccccc21,/,/,43*,/,-60
COc1ccc(-c2c(C)nn3c(NCCCO)c(C)c(C)nc23)cc1,/,/,/,/,-66
CCN1CCN(C(=O)CN(c2cc(C)ccc2OC)S(=O)(=O)c2ccccc2)CC1,/,/,8,/,-1
O=C(C1CCC(=O)N1Cc1ccccc1Cl)N1CCN(c2cccc(Cl)c2)CC1 (stereo unspecified),-1,-8,69*,-9,/
Cc1ccc(CN(CCCn2ccnc2)Cc2ccc(F)c(F)c2)s1,/,/,1,/,35
C=CCn1c(N2CCC(C(=O)NCCCN3CCC(C)CC3)CC2)nc2ccccc21,/,/,/,/,-39
COc1cc(/C=C(\C#N)c2nc3ccccc3s2)cc([N+](=O)[O-])c1O,22,36*,7,11,-61
CCC(c1nnnn1C(C)(C)CC)N(Cc1ccc(F)cc1)Cc1cc2c(C)ccc(C)c2[nH]c1=O (stereo unspecified),/,/,13,/,28
COc1ccc(/C=C2/C(=O)N(CC3CCCO3)C(=S)N2C)c(OC)c1 (stereo unspecified),0,52*,21,-7,-8
CCOC(=O)c1csc(NC(=O)CC2CCCC2)n1,16,30*,5,-1,-40
Cc1cccc2cc(C(c3nnnn3C3CCCC3)N3CCCc4ccccc43)c(=O)[nH]c12 (stereo unspecified),/,/,8,/,8
O=C(CCn1nnc2ccccc21)N1CCCC(c2ncncc2-c2ccncc2)C1 (stereo unspecified),/,/,/,/,-43
COc1cccc(-c2cc(N3C(=O)Nc4ccccc4N3O)n[nH]2)c1,2,-4,12,-1,3
COc1ccc(CN2CCc3c(nc(C)[nH]c3=O)C2)cc1CO,/,/,4,/,-40
COc1cccc2cc(-c3csc(CCn4nc(C)cc4C)n3)c(=O)oc12,2,-1,12,-2,-10
CC(C)(C)C(=O)Cn1ncc2cccn2c1=O,/,/,7,/,-7
CC(=O)Oc1cc(OC(C)=O)c2c(C)cc(=O)oc2c1,36,8,8,2,24
O=C(Nc1sc2c(c1C(=O)O)CCC2)c1cccs1,-1,55*,/,4,31
N#Cc1c(-c2ccc(F)cc2)c2c([nH]c1=O)-c1ccccc1OC2,126*,/,10,7,-9
CC(C)CC1=NN2C(=N)/C(=C\c3coc4ccccc4c3=O)C(=O)N=C2S1,24,41*,9,2,-54
CN(Cc1ccccc1)c1ncnc(N)c1[N+](=O)[O-],27,14,6,1,6
SMILES,Hck-Nef inh,Arbovirus inh,EP2 antag,p97 inhibitor,EP2 mod
Cc1csc(SCCn2c(Br)nc3c2c(=O)[nH]c(=O)n3C)n1,1,7,12,2,26
CCOc1ccc2nc(NC(=O)C3CCN(S(=O)(=O)c4ccc(Cl)cc4)CC3)sc2c1,/,/,12,/,-6
O=C(c1ccccc1)c1ccc2nc(-c3ccco3)c(-c3ccco3)nc2c1,58*,-14,12,8,-14
CCOc1ccccc1C1Nc2ccccc2-c2cc(C)nn21 (stereo unspecified),/,/,13,/,62*
Cc1nc2ncnn2c(N2CCN(S(=O)(=O)c3ccc4ccccc4c3)CC2)c1Cc1ccccc1,/,/,6,/,-26
CC1=NN(c2ccc(C)cc2C)C(=O)C1C(c1ccccc1)C1C(=O)N(c2ccc(C)cc2C)N=C1C (stereo unspecified),-1,-4,5,5,8
COc1ccc(C(=O)N2CCC3(CC2)NC(=O)c2cccnc2N3C)cc1Cn1cccn1,/,/,8,/,-27
Cc1c(Cl)cccc1NC(=O)c1cc(-c2ccccc2O)n[nH]1,-1,30*,26,0,-29
CC1=NN(c2ccc(F)cc2)C(=O)C1C(c1cccc(O)c1)c1c(C)[nH]n(-c2ccc(F)cc2)c1=O (stereo unspecified),-1,9,11,33*,-5
Cc1ccc(C(=O)Oc2oc(-c3ccccc3)nc2C=Nc2ccc(N(C)C)cc2)cc1,1,11,42*,0,47
Cc1ccc(CSc2nn3c(=O)c(C)nnc3s2)cc1,2,18,6,4,24
C[C@H]1[C@H](C)CC[C@@]2(C(=O)O)CC[C@@]3(C)C(=CC[C@H]4[C@]5(C)C[C@H](O)[C@@H](O)[C@@](C)(CO)[C@H]5[C@H](O)C[C@@]43C)[C@H]12,/,/,43*,/,31
CCCn1c2c(c(O)c(C(=O)OCC)c1=O)CCCC2,/,/,3,/,14
CN1c2cccc3cccc(c23)N(C)C1(C)C,2,6,/,4,11
CCn1c(C)nc2cc(C(=O)N/N=C/c3cccc(OC)c3O)ccc21,-48,-16,13,2,-29
CCOc1ccccc1NC(=O)CSc1nc(C)nc2sc(C)c(C)c12,/,/,5,/,73*
CCOC(=O)c1sc(N2C(=O)C(=O)/C(=C(\O)c3ccc(OC)cc3C)C2c2cccnc2)nc1C (stereo unspecified),/,/,54*,/,4
CCN1CCc2c(sc(NC(=S)NC(=O)c3ccc(Cl)cc3)c2C(N)=O)C1,-22,/,41*,7,-59
C=CCN(C(=O)CNC(=O)c1cccs1)C(C(=O)NC1CCCC1)c1ccc(F)cc1 (stereo unspecified),/,/,14,/,-12
O=C(Nc1ccn([C@H]2CC[C@@H](CO)O2)c(=O)n1)c1ccccc1,20,/,10,8,1
CC(=O)[C@@]1(N=Nc2ccc(S(N)(=O)=O)cc2)CCOC1=O,/,/,116*,/,-31
Cc1csc(NC(=O)c2ccc(NC(=O)C(C)C)cc2)n1,/,/,6,/,-57
N=c1oc2c3c4c(cc2cc1C(=O)Nc1ccccc1)CCCN4CCC3,1,4,10,12,14
CCCc1cc2c(OC(=O)CC)c(-c3ccc(C(=O)OCC)o3)c(=O)oc2cc1OC,23,58*,6,2,5
COC(=O)CSc1nc2c(c(-c3ccc(O)cc3)c1C#N)CCCC2,-3,8,3,-2,62*
SMILES,Hck-Nef inh,Arbovirus inh,EP2 antag,p97 inhibitor,EP2 mod
COc1ccc2c(c1)C(=O)NC2CC(=O)NC1(c2ccc(F)cc2)CCCC1 (stereo unspecified),/,/,/,/,-36
CCCCNC(=O)CCC(=O)Nc1ccc2nc(N3CCCCC3)cc(C)c2c1,69*,11,11,1,-25
c1ccc(Cn2c(-c3ccco3)nc3nc4ccccc4nc32)cc1,5,2,17,-5,62*
O=C1c2[nH]nc(-c3ccccc3O)c2C(c2ccc(F)cc2)N1CC1CCCO1 (stereo unspecified),0,33*,2,-5,-20
O=C(O)C(Cc1ccccc1)N1C(=O)/C(=C/c2cccc3ccccc23)SC1=S (stereo unspecified),63*,-10,11,-4,21
CC1=CN2C(=N)/C(=C/c3ccc([N+](=O)[O-])o3)C(=O)N=C2S1,5,-1,104*,8,-10
CNc1nc(-c2ccccc2)cc(C(F)(F)F)c1C#N,68*,-3,13,-5,13
